± gives the standard deviation of the averaged measurements.
System: Listeria monocytogenes 10403S
Test: growth inhibition relative to ceftriaxone-alone control; higher = stronger potentiation of ceftriaxone growth inhibition
Conditions: 10 µM; ceftriaxone 1 ug/ml; 12 h
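Further: End-point A600 read in BHI broth at 37 °C with 2% DMSO, inhibition computed as (1 − OD with compound plus ceftriaxone ÷ OD with ceftriaxone only) × 100.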

Structure (SMILES)	growth inhibition
COc1c(C(N)=O)cc(-c2ccc(Cl)cc2)cc1-c1ccc(S(N)(=O)=O)cc1	1.37 ± 1.2%
COc1cc(CCc2cc(NC(=O)c3ccc(N4CC(C)NC(C)C4)cc3)n[nH]2)cc(OC)c1 (centres undefined)	38.3 ± 21%
C[S+]([O-])c1ccc(-c2nc(-c3ccc(F)cc3)c(-c3ccncc3)[nH]2)cc1 (centres undefined)	28.4 ± 26%
N#Cc1c(O)c2c(-c3ccc(-c4ccccc4O)cc3)csc2[nH]c1=O	40.8 ± 15%
O=C(NCCCNc1nc(Nc2cccc(NC(=O)N3CCCC3)c2)ncc1I)c1cccs1	-19.4 ± 21%
C#Cc1cccc(Nc2ncnc3ccc(OCCCCNCCS(C)(=O)=O)cc23)c1	-12 ± 5.6%
Cc1cnc(Nc2ccc(N3CCN(C)CC3)cc2)nc1Nc1cccc(S(=O)(=O)NC(C)(C)C)c1	42.3 ± 24%
CC1=C(C(=O)Nc2ccc3[nH]ncc3c2)C(c2ccc(Cl)c(Cl)c2)CC(=O)N1 (centres undefined)	-13 ± 9.9%
COc1cc2ncn(-c3cc(OCc4ccccc4C(F)(F)F)c(C(=O)N(C)C)s3)c2cc1OC	-5.41 ± 4.1%
COC(=O)Nc1nc2cc(Oc3cccc(NC(=O)Nc4cc(C(F)(F)F)ccc4F)c3)ccc2[nH]1	-5.06 ± 1.8%
CN1CCN(c2cccc(Nc3nc4c(-c5ccc(S(C)(=O)=O)cc5)cccn4n3)c2)CC1	69 ± 27%
O=c1cc(N2CCOCC2)oc2c(-c3ccccc3)cccc12	27.4 ± 29%
O=C(O[C@H]1CN[C@H](C#Cc2cc3ncnc(Nc4ccc(Cc5ccccc5)cc4)c3s2)C1)N1CCOCC1	-6.43 ± 10%
COc1cc2nccc(Oc3ccc(NC(=O)Nc4cc(C)on4)c(Cl)c3)c2cc1OC [Tivozanib (AV-951)]	23.7 ± 1.2%
